Source: PubChem BioAssay (NCI)
About 83,000 compounds went through this panel and 20% of them were active in at least one assay; those are over-represented in the sample as a whole.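 Cell lines were cultured in 96-well plates, exposed to a single compound concentration, and assessed for percent growth 48 hours later.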 Values without a mark were called inactive. Active and inactive are the calls of the source. How the source made its calls: active means growth percent below 10; inactive means the rest.

Key:
Assay in all cases: NCI-60 one-dose screen, 48 h (100 = growth as untreated, 0 = no growth, -100 = all killed)
Conditions in all cases: 10 µM
[1] = tested on: SN12C renal
[2] = tested on: UO-31 renal
[3] = tested on: TK-10 renal
[4] = tested on: CAKI-1 renal
[5] = tested on: A498 renal
[6] = tested on: CCRF-CEM leukemia
[7] = tested on: MOLT-4 leukemia
[8] = tested on: SR leukemia
[9] = tested on: RPMI-8226 leukemia
[10] = tested on: OVCAR-8 ovarian
[11] = tested on: OVCAR-5 ovarian
[12] = tested on: OVCAR-4 ovarian
[13] = tested on: SK-OV-3 ovarian
[14] = tested on: IGROV1 ovarian
[15] = tested on: OVCAR-3 ovarian
[16] = tested on: HS 578T breast
[17] = tested on: NCI/ADR-RES ovarian
[18] = tested on: EKVX NSCLC
[19] = tested on: ACHN renal

Row | SMILES | growth [1] | growth [2] | growth [3] | growth [4] | growth [5] | growth [6] | growth [7] | growth [8] | growth [9] | growth [10] | growth [11] | growth [12] | growth [13] | growth [14] | growth [15] | growth [16] | growth [17] | growth [18] | growth [19]
1 | O=C1/C(=C/c2ccc([N+](=O)[O-])s2)Oc2ccc(Cl)cc21 | -54.3% (active) | -89.4% (active) | -32.7% (active) | -29.9% (active) | 9.57% (active) | 2.86% (active) | -15.7% (active) | 1.07% (active) | 0.77% (active) | 1.27% (active) | -80.6% (active) | -76.5% (active) | 7.47% (active) | -67.9% (active) | -68.8% (active) | 17.6% | 4.88% (active) |  | 
2 | Nc1cc(O)cc(O)c1 |  | 97.8% | 87.4% | 96.2% | 116% | 114% | 104% | 91.7% | 109% | 104% | 89.6% | 94.1% | 99.3% | 100% | 108% |  | 99.7% | 97.1% | 105%
3 | CCN(CC)CC(O)Cc1ccc(OC)cc1 (stereo unspecified) | 104% | 103% | 96.5% | 101% | 96.7% | 98.9% | 95.7% | 104% | 108% | 110% | 106% | 113% | 114% | 122% | 125% | 107% | 113% | 98.7% | 
4 | O=C(Nc1cccc([N+](=O)[O-])c1)NN1CCCCCC1 | 96.5% | 92.5% | 105% | 96.2% | 77.3% | 86.1% | 106% | 108% | 60.5% | 99.2% | 105% | 98.1% | 114% | 109% | 87.4% | 97.2% | 91.4% | 81.3% | 
5 | CCCCCCCCCCCC(c1ccccc1)N(C)C (stereo unspecified) | 90.7% | 68.9% | 134% | 93.2% | 71.2% | 69.1% | 82.1% | 77% | 83.5% |  | 99.2% | 84.7% | 108% | 96.1% | 106% | 93.3% | 96.1% |  | 92.5%
6 | Nc1cc2c(cc1Cl)-c1ccc(Cl)cc1C2=O | 93.1% | 61.6% | 117% | 96.4% | 95.7% | 86.1% | 81.4% | 109% | 88.8% | 92.1% | 100% | 98.8% | 98.6% | 107% | 104% |  | 99.5% | 67.7% | 
7 | N#Cc1c2c([nH]c(=O)c1C(N)=O)CCCCC2 |  | 85.2% | 95.4% | 99.3% | 89.8% | 95% | 117% | 108% | 103% | 102% |  | 116% | 91.6% | 102% | 113% | 91.4% | 111% | 104% | 104%
8 | C=CCn1c(C)nc2cc(Nc3nc(Nc4ccc5nc(C)n(CC=C)c5c4)c4ccccc4n3)ccc21 | -69.6% (active) |  | -97.2% (active) | -86.4% (active) | -100% (active) | -11.3% (active) | -26.8% (active) | -44.2% (active) | -24% (active) | -40.9% (active) | -92.5% (active) | -100% (active) | -95.7% (active) | -93.8% (active) | -99.8% (active) | -48.1% (active) | -23.7% (active) |  | -97.4% (active)
9 | CCOC(=O)c1c(C)n(-c2ccc(Cl)cc2)c2ccc(OC(=O)/C=C/c3ccccc3)cc12 | 86.6% | 83.1% | 96% | 103% | 68.7% | 75.1% | 69.8% | 26.7% | 67.6% | 88.8% | 108% | 81.6% | 93.9% | 88.3% | 77.7% | 82.6% | 61.7% |  | 98.7%
